In PubChem BioAssay AID1159580 (chemical genetic matrix, 2015):
“And” between values parts separate entries of the source, which are not always exact repeats. Identical values can stand only once. The whole screen tested about 5,500 compounds, of which about 2,000 (36%) were called active. Not shown: some 18% with an inconclusive outcome. No stated cut-off is given here; in the data, active means normalized growth mostly below about 0.91 (no sharp cut-off); inconclusive means no clear call, values can overlap the other calls; inactive means mostly above about 0.92. The list shows a part of the results.

Experiment: chemical genetic growth profiling, strain panel (AID 1159580);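 further: tested at 20 µM; growth read once vehicle control cultures reached saturation at 30 °C; 1 = growth at the plate median or of vehicle wells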
Conditions: S. cerevisiae deletion strains, growth OD

Measured: normalized growth

NC(=O)c1ccc[n+]([C@@H]2O[C@H](COP(=O)([O-])OP(=O)(O)OC[C@H]3O[C@@H](n4cnc5c(N)ncnc54)[C@H](O)[C@@H]3O)[C@@H](O)[C@H]2O)c1
inactive: locus YAL013W, strain DEP1, stronger effect = lower value 0.974 | locus YAL021C, strain ccr4, stronger effect = lower value 1.05 | locus YAL026C, strain drs2, stronger effect = lower value 1.04 | locus YAL030W, strain snc1, stronger effect = lower value 1.02 | locus YBL061C, strain skt5, stronger effect = lower value 1.03 | locus YBR009C, strain hhf1, stronger effect = lower value 1.05 | locus YBR021W, strain FUR4, stronger effect = lower value 0.996 | locus YBR023C, strain chs3, stronger effect = lower value 1.03 | locus YBR171W, strain sec66, stronger effect = lower value 1.06 | locus YBR229C, strain ROT2, stronger effect = lower value 0.949 | locus YBR231C, strain swc5, stronger effect = lower value 1.03 | locus YBR279W, strain paf1, stronger effect = lower value 1.02 | locus YCL011C, strain gbp2, stronger effect = lower value 1.04 | locus YCL016C, strain dcc1, stronger effect = lower value 1.04 | locus YCL029C, strain bik1, stronger effect = lower value 0.99 | locus YCL061C, strain MRC1, stronger effect = lower value 1.03 | locus YCL069W, strain vba3, stronger effect = lower value 1.03 | locus YCR088W, strain abp1, stronger effect = lower value 1.03 | locus YDL005C, strain med2, stronger effect = lower value 1.02 | locus YDL035C, strain GPR1, stronger effect = lower value 0.986 | locus YDL040C, strain nat1, stronger effect = lower value 1.03 | locus YDL074C, strain BRE1, stronger effect = lower value 1.03 | locus YDL101C, strain DUN1, stronger effect = lower value 0.987 | locus YDL134C, strain PPH21, stronger effect = lower value 0.978 | locus YDL185W, strain tfp1, stronger effect = lower value 0.994 | locus YDL192W, strain arf1, stronger effect = lower value 0.99 | locus YDR001C, strain nth1, stronger effect = lower value 1.02 | locus YDR069C, strain doa4, stronger effect = lower value 1.02 | locus YDR101C, strain arx1, stronger effect = lower value 1.01 | locus YDR137W, strain rgp1, stronger effect = lower value 1.07 | locus YDR150W, strain NUM1, stronger effect = lower value 0.965 | locus YDR159W, strain sac3, stronger effect = lower value 0.949 | locus YDR162C, strain NBP2, stronger effect = lower value 0.973 | locus YDR195W, strain ref2 1.08 | locus YDR297W, strain sur2, stronger effect = lower value 1.04 | locus YDR318W, strain mcm21, stronger effect = lower value 1.02 | locus YDR334W, strain swr1, stronger effect = lower value 1.02 | locus YDR335W, strain msn5, stronger effect = lower value 1.05 | locus YDR388W, stronger effect = lower value 0.99 | locus YDR392W, strain spt3, stronger effect = lower value 1.08 | locus YDR502C, strain sam2, stronger effect = lower value 0.992 | locus YEL003W, strain gim4, stronger effect = lower value 1.02 | locus YEL037C, strain rad23, stronger effect = lower value 1.03 | locus YEL061C, strain CIN8 (second series), stronger effect = lower value 1.02 | locus YEL061C, strain CIN8, stronger effect = lower value 0.981 | locus YER015W, strain faa2, stronger effect = lower value 1.04 | locus YER016W, strain bim1, stronger effect = lower value 1.04 | locus YER110C, stronger effect = lower value 0.973 | locus YER111C, strain swi4, stronger effect = lower value 1.03 | locus YER155C, strain BEM2 (second series), stronger effect = lower value 1.06 | locus YER155C, strain BEM2, stronger effect = lower value 0.99 | locus YER167W, strain BCK2, stronger effect = lower value 0.987 | locus YFR010W, strain ubp6, stronger effect = lower value 1.05 | locus YGL078C, strain dbp3, stronger effect = lower value 0.998 | locus YGL086W, strain mad1, stronger effect = lower value 0.992 | locus YGL167C, strain pmr1, stronger effect = lower value 1.04 | locus YGL173C, strain kem1, stronger effect = lower value 1.04 | locus YGL227W, strain vid30, stronger effect = lower value 1.03 | locus YGL240W, strain doc1, stronger effect = lower value 1.02 | locus YGL248W, strain PDE1, stronger effect = lower value 0.977 | locus YGL253W, strain hxk2, stronger effect = lower value 1.04 | locus YGR078C, strain PAC10, stronger effect = lower value 1.02 | locus YGR135W, strain pre9, stronger effect = lower value 1 | locus YGR229C, strain SMI1, stronger effect = lower value 1.02 | locus YGR252W, strain gcn5, stronger effect = lower value 0.913 | locus YHR013C, strain ard1, stronger effect = lower value 1.08 | locus YHR027C, strain rpn1, stronger effect = lower value 1.03 | locus YHR030C, strain SLT2, stronger effect = lower value 0.981 and 0.987 | locus YHR079C, strain IRE1 (second series), stronger effect = lower value 1 | locus YHR079C, strain IRE1, stronger effect = lower value 0.962 | locus YHR094C, strain hxt1, stronger effect = lower value 0.993 | locus YHR129C, strain ARP1, stronger effect = lower value 0.996 | locus YHR142W, strain chs7, stronger effect = lower value 1.09 | locus YHR200W, strain rpn10, stronger effect = lower value 0.994 | locus YIL066C, strain RNR3, stronger effect = lower value 0.982 | locus YIL073C, strain SPO22, stronger effect = lower value 0.985 | locus YIL125W, strain kgd1, stronger effect = lower value 0.986 | locus YIR030C, strain dcg1, stronger effect = lower value 0.988 | locus YJL092W, strain hpr5, stronger effect = lower value 1.02 | locus YJL095W, strain BCK1 (second series), stronger effect = lower value 1.02 | locus YJL095W, strain BCK1, stronger effect = lower value 1.03 and 0.983 | locus YJL115W, strain asf1, stronger effect = lower value 1.03 | locus YJL129C, strain trk1, stronger effect = lower value 1.06 | locus YJL134W, strain LCB3, stronger effect = lower value 0.977 | locus YJL154C, strain vps35, stronger effect = lower value 1.02 | locus YJL164C, strain tpk1, stronger effect = lower value 1.05 | locus YJL166W, strain qcr8, stronger effect = lower value 1.03 | locus YJL168C, strain set2, stronger effect = lower value 0.995 | locus YJL187C, strain SWE1 (second series), stronger effect = lower value 0.987 | locus YJR043C, strain POL32, stronger effect = lower value 1.02 | locus YJR066W, strain TOR1, stronger effect = lower value 0.943
